Assay outcomes deposited in PubChem by several laboratories.
RN4220 kill – kills Staphylococcus aureus RN4220; S. aureus RN4220 growth, OD600, 16 h; inhibition, % (no concentration beside the values); actives 0.33% (n = 330,000); AID 1259311; in the data active means inhibition above about 85%;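 further: plate controls were untreated cells for no effect and reference antibiotic for full effect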
PfHsp40 rescue – restores yeast growth despite PfHsp40 toxicity; AID 504582; growth rescue, % at 12.5 µM; S. cerevisiae expressing PfHsp40, growth rescue, ATP luminescence; actives 0.68% (n = 340,000); in the data active means growth rescue above about 28%, passing the limit was not always enough; inconclusive means no clear call, values can overlap the other calls;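 further: yeast W303a lacking pdr1 and pdr3 grown in galactose medium; growth measured after three days at 30 °C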
PrPC surface inh – reduces human prion protein on the cell surface; P04156; cell surface PrPC, TR-FRET read-out; inhibition, % at 13.8 µM; actives 0.43% (n = 370,000); in the data active means inhibition above about 24%; further: 0% = median of the test wells and 100% = reference compound wells
VHR inh abs – inhibitors of human VHR1 phosphatase (DUSP3). P51452. recombinant VHR phosphatase, pNPP absorbance. inhibition, % at 13.3 µM. actives 0.52% (n = 290,000). AID 1654; in the data active means inhibition above about 50%
Target sequence (P51452 whole entry, looked up): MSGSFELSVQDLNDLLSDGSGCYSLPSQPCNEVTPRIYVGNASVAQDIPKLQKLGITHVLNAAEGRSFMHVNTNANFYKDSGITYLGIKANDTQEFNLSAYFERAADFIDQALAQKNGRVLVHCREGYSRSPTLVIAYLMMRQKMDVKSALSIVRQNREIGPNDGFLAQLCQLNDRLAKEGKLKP
Sa ugtP lethal – compounds lethal to S. aureus RN4220 ugtP deletion mutant. OD600 growth, 16 h. actives 0.54% (n = 330,000). growth inhibition, % (test concentration not listed); in the data active means growth inhibition above about 68%;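 further: plate controls were untreated wells for no effect and antibiotic for full effect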
An asterisk follows results filed as active; ? = inconclusive; nt = not tested or not shown; ! = not confirmed by another sample. Rows were chosen to be rich in hits. Some 1.8% of all compounds tested hit in one or more screens of this group.

SMILES	RN4220 kill	PfHsp40 rescue	PrPC surface inh	VHR inh abs	Sa ugtP lethal
O=C(c1ccc(OC2CCN(CCc3ccccc3)CC2)cc1)N1CCCC(CCCO)C1 (centres undefined)	-2	-1	-3	-4	7
Oc1ccc(-c2nc3ccc4ccccc4c3c3c2CCC3)cc1O	-4	18	22	-4	98*
C=CCn1c(CNC(=O)c2ccccc2F)nnc1SCc1nc2ccccc2c(=O)[nH]1	-3	-1	11	52*	3
COc1ccc(C(=O)N2C(=S)NC(=O)/C2=C\c2ccc(C)cc2)cc1	-9	-2	-1	20	100*
COc1cc2c(cc1NC(=O)Nc1ccc(C)cc1)oc1ccccc12	8	23	16	2	60
CC(O)C1CNC(=O)C(=O)N1CC1CCCCC1 (centres undefined)	5	nt	nt	nt	7
COc1cccc(-c2nc(OC(C)C)c3ccccc3n2)c1	-15	0	-5	26	94*
C=CCn1c(SCn2nnc3ccccc3c2=O)nnc1-c1ccc(Br)cc1	3	114*	6	12	4
Cc1cc(C=C2SC(=S)NC2=O)c(C)[nH]1	13	nt	nt	nt	0
C=C1C(=O)O[C@H]2[C@H]1[C@H](OC(=O)CC(=O)O[C@@H]1C[C@@H](C)[C@@H]3C=CC(=O)[C@@]3(C)[C@H]3OC(=O)C(=C)[C@H]13)C[C@@H](C)[C@H]1C=CC(=O)[C@]12C	nt	0	16	4	nt
O=[N+]([O-])c1cc(Br)c(O)c(C=NNc2nc3ccccc3s2)c1	67	nt	nt	nt	84*
O=C(NC(=S)Nc1ccccc1N1CCOCC1)c1ccc(Br)cc1	-8	6	-4	21	94*
CCCN1C(=O)C(=Cc2cc(C)n(C)c2C)SC1=Nc1ccc(OC)cc1	0	nt	nt	nt	49
CC(=O)NCCNC(=O)c1ccc(CSc2nc3ccccc3s2)cc1	nt	1	-13	60*	nt
COc1ccc(C(=O)N=C2SC3CS(=O)(=O)CC3N2c2ccccc2)cc1OC (centres undefined)	0	2	-7	52*	0
CCOC(=O)C1Oc2ccccc2C(c2ccc(C)cc2)=C1C(=O)OC (centres undefined)	0	1	6	nt	95*
O=C1C=CC(=O)N1c1ccc2ccccc2c1	-1	766*	11	nt	1
CCOC1OC(C(=O)N2CCN(C)CC2)=CC(c2ccc(Br)cc2)C1CCCO (centres undefined)	4	nt	nt	nt	1
COc1ccc(OCC(O)Cn2c(N3CCCCC3)nc3c2c(=O)n(C)c(=O)n3C)cc1 (centres undefined)	2	2	2	58*	2
O=C(Oc1c(CN2CCOCC2)cc(Cl)c2cccnc12)c1cccs1	7	0	3	52*	7
O=C(NC(C1CC1)C1CC1)C1CCC(=O)N(CCCN2CCCC2=O)C1 (centres undefined)	2	36*	-2	-13	3
CCC(C)C(C(=O)N1CCN(C(=O)OC(C)(C)C)CC1)n1cc(CCCN=C(NC(=O)OC(C)(C)C)NC(=O)OC(C)(C)C)nn1 (centres undefined)	9	nt	nt	nt	12
Cc1cc(C)nc(NS(=O)(=O)c2ccc(NC(=O)Cc3ccc(F)cc3)cc2)n1	5	0	-5	54*	6
O=C1C2C(C3CC3)N3C(=O)CN(Cc4ccccn4)C(=O)[C@@]3(Cc3ccccc3)C2C(=O)N1c1ccccc1 (some centres undefined)	5	nt	nt	nt	1
C[C@@]12C(=O)N(c3cccc(Cl)c3)C(=O)N1C1c3ccccc3OCC1C2c1ccccc1 (some centres undefined)	2	nt	nt	nt	7
SMILES	RN4220 kill	PfHsp40 rescue	PrPC surface inh	VHR inh abs	Sa ugtP lethal
COc1cc(C=NNC(=O)CSc2n[nH]c(=O)[nH]c2=O)cc(OC)c1O	5	nt	nt	nt	4
O=C(NN=Cc1ccc2c(c1)OCO2)/C(=C/c1ccc2c(c1)OCO2)NC(=O)c1ccccc1	-18	nt	nt	nt	2
COc1ccc2c(c1O)-c1c(OC)c(OC)cc3c1C(C2)N(C)CC3 (centres undefined)	8	nt	nt	nt	2
CC(CCc1oc2ccc(Cl)cc2c1-c1ccc(C)o1)=NO	-3	nt	nt	nt	87*
COc1ccc(NCc2ccc3c(c2)OCO3)cc1Cl	0	-1	1	-2	1
CCCc1cc(C(=O)NNC(=S)NCC2CCCO2)cs1 (centres undefined)	5	69*	-1	9	5
Cc1ccc(CNC(=O)c2ccc3c(=O)c(O)c(-c4ccc(C)cc4)[nH]c3c2)cc1	4	164*	-3	34	-20
O=C(OCCN1CCCC1)C1(c2ccccc2)CCCC1	20	50*!	6	13	21
CSc1ccc(C(=O)C2CCCN(Cc3cccn3-c3cccnc3)C2)cc1 (centres undefined)	12	0	1	22	1
Cc1ccccc1Nc1nc(NCc2ccco2)c2ccccc2n1	-31	0	14	22	0
O=C(N/N=C/c1ccc(O)cc1)c1cc(-c2ccc3c(c2)OCO3)n[nH]1	nt	-1	25*	22	nt
COc1ccc2c(c1)OC(c1cccc(C(F)(F)F)c1)C(OC(=O)NCCc1ccc(OC)c(OC)c1)C2=O (centres undefined)	2	nt	nt	nt	3
CC(=O)Nc1ccc(SCC(C)CN2CCC(O)CCC2=O)cc1 (centres undefined)	7	nt	nt	nt	-2
O=C(O)c1ccc2c(c1)C(=O)N(c1cccc(-c3nc4ccccc4s3)c1)C2=O	nt	0	5	123*	nt
Cc1cc(C)nc(NC(=O)/C=C/c2cccs2)c1	1	2	0	40	4
Cc1ccc(O)c(C(=O)CC(=O)c2cccc(F)c2)c1	78	?	-1	19	100*
CCN(c1ccccc1)c1nc(=O)c2cccnc2s1	4	1	18	8	12
CC[C@@H](C)[C@H](NC(=O)Cc1c(C)c2cc3c(C)coc3c(C)c2oc1=O)C(=O)O	0	1	-4	3	-1
O=C1Nc2ccccc2C1=NN=Cc1ccc(-c2ccc([N+](=O)[O-])cc2)o1	0	nt	nt	nt	2
CC(NO)C(=NO)c1cccs1 (centres undefined)	3	nt	nt	nt	3
CCN1C(=O)N(CC)C(=O)C2(Cc3ccccc3N3CCN(c4ccccc4)CC32)C1=O (centres undefined)	3	nt	7	5	89*
O=C(N/N=C/c1cccc(O)c1)c1cc(-c2ccc3c(c2)OCO3)n[nH]1	nt	0	5	30	nt
CCn1cc(C(=O)O)c(=O)c2cnc(N3CCN(C(=S)NC(=O)c4ccc(Cl)cc4Cl)CC3)nc21	40	1	-3	6	25
C#CCOCCOCCOCCNc1nc(N2CCN(C(=O)C(CCC(=O)O)n3cc(C(N)CC(C)C)nn3)CC2)nc(N2CCN(C(=O)C(Cc3ccc(O)cc3)n3cc(C(N)CC(C)C)nn3)CC2)n1 (centres undefined)	5	nt	nt	nt	2
CCC1CCCC1=NNC(=O)c1ccoc1C (centres undefined)	4	nt	nt	nt	3
NC1=NCC(CC2CCCCC2)N1CCc1cc(C(F)(F)F)cc(C(F)(F)F)c1 (centres undefined)	101*	nt	nt	nt	101*
CC(C)C(CO)NC(=O)c1ccc2c3n(nc2c1)-c1ccc(Cl)cc1CO3 (centres undefined)	5	nt	nt	nt	7
Cc1ccc(C=NNC(=O)c2ccccc2OCc2ccc(F)cc2)o1	3	nt	nt	nt	0
O=[N+]([O-])c1ccc(O)c(/C=N/Nc2ccccn2)c1	nt	308*	-11	0	nt
